Data as given in PubChem BioAssay (NCATS).
Records with an inconclusive call do not appear. Where a call stands in place of a potency, no number is given. The source made the active and inactive calls. The call rests on the fitted dose curve; in most records, active means well fitted curve in the direction sought with a large enough effect; inconclusive means small, poorly fitted or top-dose-only effect, or another doubt; inactive means no such curve, though single readings can be large; an effect the other way counts as inactive or inconclusive.

molecular target: Glucagon-like peptide 1 receptor (Homo sapiens) (UniProt P43220); test: qHTS of GLP-1 Receptor Agonists: LOPAC Validation (AID 624148); conditions: GLP-1R agonist cell assay; series mostly up to 46.1 µM;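 further: higher luminescence signal means agonism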
How it was run: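 HEK293 cells stably co-expressing a cAMP-responsive luciferase reporter and a hypersensitive GLP-1R were plated 12 h at 37 °C and exposed to compounds for 4-6 hr at 37 °C, 5% CO2. Luminescence was read 12 min after adding detection reagent.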

Glucagon-like peptide 1 receptor (Homo sapiens), sequence (P43220 whole entry, looked up): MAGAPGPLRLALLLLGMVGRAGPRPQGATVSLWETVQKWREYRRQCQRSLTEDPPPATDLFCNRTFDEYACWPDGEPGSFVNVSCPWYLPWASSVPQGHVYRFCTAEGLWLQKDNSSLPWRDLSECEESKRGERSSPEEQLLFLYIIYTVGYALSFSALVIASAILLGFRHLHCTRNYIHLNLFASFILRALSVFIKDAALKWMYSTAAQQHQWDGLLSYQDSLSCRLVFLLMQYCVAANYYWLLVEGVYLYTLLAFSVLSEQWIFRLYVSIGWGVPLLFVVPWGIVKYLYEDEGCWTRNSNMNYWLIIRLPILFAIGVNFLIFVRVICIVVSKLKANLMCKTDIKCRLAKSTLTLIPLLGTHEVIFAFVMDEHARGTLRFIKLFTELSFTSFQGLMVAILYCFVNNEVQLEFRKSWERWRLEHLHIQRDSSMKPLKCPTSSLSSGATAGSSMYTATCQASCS

SMILES | outcome
COc1ccc(C(CN(C)C)C2(O)CCCCC2)cc1 (centres undefined) | inactive
Cc1ccc(S(=O)(=O)N[C@@H](CCCCN)C(=O)CCl)cc1 | inactive
COc1ccccc1N1CCNCC1 | inactive
CC(=O)[C@H]1CC[C@H]2[C@@H]3CC[C@H]4C[C@H](O)CC[C@]4(C)[C@H]3C(=O)C[C@]12C | inactive
Nc1ccncc1 | inactive
CCCC(C)(COC(N)=O)COC(=O)NC(C)C (centres undefined) | inactive
CC(=O)[C@H]1CC[C@H]2[C@@H]3CC[C@H]4C[C@](C)(O)CC[C@]4(C)[C@H]3CC[C@]12C | inactive
CC[C@@H](CO)NC(=O)[C@@H]1C=C2c3cccc4[nH]cc(c34)C[C@H]2N(C)C1 | inactive
O=C1NCN(c2ccccc2)C12CCN(CC1COc3ccccc3O1)CC2 (centres undefined) | inactive
c1ccc(C2CC2)c(OCC2=NCCN2)c1 | inactive
NN=C(N)N | inactive
O=c1[nH]c2ccccc2n1C1CCN(CCCC(c2ccc(F)cc2)c2ccc(F)cc2)CC1 | inactive
NCC(O)c1ccc(O)cc1 (centres undefined) | inactive
C[C@@H]1O[C@@H](O[C@H]2C[C@@H](O)[C@]3(CO)[C@H]4[C@H](O)C[C@]5(C)[C@@H](C6=CC(=O)OC6)CC[C@]5(O)[C@@H]4CC[C@]3(O)C2)[C@H](O)[C@H](O)[C@H]1O | inactive
CCCN1CCC[C@@H]2Cc3nc(N)ncc3C[C@H]21 | inactive
CC[C@@H](CO)NC(=O)[C@@H]1C=C2c3cccc4c3c(cn4C)C[C@H]2N(C)C1 | inactive
O=c1[nH]c2ccccc2n1CCCN1CCC(n2c(=O)[nH]c3cc(Cl)ccc32)CC1 | inactive
NCC(CC(=O)O)c1ccc(Cl)cc1 (centres undefined) | inactive
Fc1ccc(C(OCCN2CCN(CCCc3ccccc3)CC2)c2ccc(F)cc2)cc1 | inactive
CC(C)=CCOc1c2occc2cc2ccc(=O)oc12 | inactive
NCC1(CC(=O)O)CCCCC1 | inactive
Cc1cccc(C)c1NC1=NCCCS1 | inactive
Cc1ncc(CNC(=O)N(CCCl)N=O)c(N)n1 | inactive
CCCN1CCC[C@@H]2Cc3[nH]ncc3C[C@H]21 | inactive
C=C(C)[C@H]1Cc2c(ccc3c2O[C@@H]2COc4cc(OC)c(OC)cc4[C@@H]2C3=O)O1 | inactive
CCC1(C2=NCCN2)Cc2ccccc2O1 (centres undefined) | inactive
N#CC(C#N)=Cc1ccc(O)c(O)c1 | inactive
Cc1cccc(C)c1NC(=O)CN1CCCC1=O | inactive

tested on: not listed separately; test: qHTS of Nrf2 Activators: LOPAC Validation (AID 624149); conditions: Nrf2/ARE reporter cell assay; series mostly up to 46.1 µM
How it was run: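 AREc32_Fluc cells, 1000/well in OPTI-MEM with 5% FBS, grown overnight, then exposed to compounds for 24 hr at 37 deg C, 5% CO2. ARE-driven firefly luciferase read by Steady-Glo luminescence after 30 min at RT.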

SMILES | outcome
COc1ccc(C(CN(C)C)C2(O)CCCCC2)cc1 (centres undefined) | inactive
Cc1ccc(S(=O)(=O)N[C@@H](CCCCN)C(=O)CCl)cc1 | inactive
COc1ccccc1N1CCNCC1 | inactive
CC(=O)[C@H]1CC[C@H]2[C@@H]3CC[C@H]4C[C@H](O)CC[C@]4(C)[C@H]3C(=O)C[C@]12C | inactive
Nc1ccncc1 | inactive
CCCC(C)(COC(N)=O)COC(=O)NC(C)C (centres undefined) | inactive
CC(=O)[C@H]1CC[C@H]2[C@@H]3CC[C@H]4C[C@](C)(O)CC[C@]4(C)[C@H]3CC[C@]12C | inactive
CC[C@@H](CO)NC(=O)[C@@H]1C=C2c3cccc4[nH]cc(c34)C[C@H]2N(C)C1 | inactive
O=C1NCN(c2ccccc2)C12CCN(CC1COc3ccccc3O1)CC2 (centres undefined) | inactive
c1ccc(C2CC2)c(OCC2=NCCN2)c1 | inactive
NN=C(N)N | inactive
O=c1[nH]c2ccccc2n1C1CCN(CCCC(c2ccc(F)cc2)c2ccc(F)cc2)CC1 | inactive
NCC(O)c1ccc(O)cc1 (centres undefined) | inactive
C[C@@H]1O[C@@H](O[C@H]2C[C@@H](O)[C@]3(CO)[C@H]4[C@H](O)C[C@]5(C)[C@@H](C6=CC(=O)OC6)CC[C@]5(O)[C@@H]4CC[C@]3(O)C2)[C@H](O)[C@H](O)[C@H]1O | inactive
CCCN1CCC[C@@H]2Cc3nc(N)ncc3C[C@H]21 | inactive
CC[C@@H](CO)NC(=O)[C@@H]1C=C2c3cccc4c3c(cn4C)C[C@H]2N(C)C1 | inactive
O=c1[nH]c2ccccc2n1CCCN1CCC(n2c(=O)[nH]c3cc(Cl)ccc32)CC1 | inactive
NCC(CC(=O)O)c1ccc(Cl)cc1 (centres undefined) | inactive
Fc1ccc(C(OCCN2CCN(CCCc3ccccc3)CC2)c2ccc(F)cc2)cc1 | inactive
CC(C)=CCOc1c2occc2cc2ccc(=O)oc12 | inactive
NCC1(CC(=O)O)CCCCC1 | inactive
Cc1cccc(C)c1NC1=NCCCS1 | inactive
Cc1ncc(CNC(=O)N(CCCl)N=O)c(N)n1 | inactive
CCCN1CCC[C@@H]2Cc3[nH]ncc3C[C@H]21 | inactive
C=C(C)[C@H]1Cc2c(ccc3c2O[C@@H]2COc4cc(OC)c(OC)cc4[C@@H]2C3=O)O1 | inactive
CCC1(C2=NCCN2)Cc2ccccc2O1 (centres undefined) | inactive
N#CC(C#N)=Cc1ccc(O)c(O)c1 | inactive
Cc1cccc(C)c1NC(=O)CN1CCCC1=O | inactive

tested on: not listed separately; test: HTS Assay for Allosteric Antagonists of the Human D2 Dopamine Receptor: Hit Validation in HTRF (AID 624455); conditions: Cells stably expressing D1 dopamine receptor, inhibition mode; series mostly up to 46.1 µM; further: potency means the concentration at half of the fitted maximal effect;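 further: stable D1 dopamine receptor cell line scored for blocking the D1 response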
How it was run: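 Hit validation in cells stably expressing the D1 dopamine receptor, run in HTRF format. Compounds were tested for their ability to inhibit the D1-mediated response.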

SMILES | Potency
Cc1ccc(S(=O)(=O)N[C@@H](CCCCN)C(=O)CCl)cc1 | inactive
COc1ccccc1N1CCNCC1 | inactive
CC(=O)[C@H]1CC[C@H]2[C@@H]3CC[C@H]4C[C@H](O)CC[C@]4(C)[C@H]3C(=O)C[C@]12C | inactive
Nc1ccncc1 | inactive
CCCC(C)(COC(N)=O)COC(=O)NC(C)C (centres undefined) | inactive
CC(=O)[C@H]1CC[C@H]2[C@@H]3CC[C@H]4C[C@](C)(O)CC[C@]4(C)[C@H]3CC[C@]12C | inactive
CC[C@@H](CO)NC(=O)[C@@H]1C=C2c3cccc4[nH]cc(c34)C[C@H]2N(C)C1 | 5.2 nM (active)
O=C1NCN(c2ccccc2)C12CCN(CC1COc3ccccc3O1)CC2 (centres undefined) | inactive
c1ccc(C2CC2)c(OCC2=NCCN2)c1 | inactive
NN=C(N)N | inactive
O=c1[nH]c2ccccc2n1C1CCN(CCCC(c2ccc(F)cc2)c2ccc(F)cc2)CC1 | inactive
C[C@@H]1O[C@@H](O[C@H]2C[C@@H](O)[C@]3(CO)[C@H]4[C@H](O)C[C@]5(C)[C@@H](C6=CC(=O)OC6)CC[C@]5(O)[C@@H]4CC[C@]3(O)C2)[C@H](O)[C@H](O)[C@H]1O | inactive
O=c1[nH]c2ccccc2n1CCCN1CCC(n2c(=O)[nH]c3cc(Cl)ccc32)CC1 | inactive
NCC(CC(=O)O)c1ccc(Cl)cc1 (centres undefined) | inactive
Fc1ccc(C(OCCN2CCN(CCCc3ccccc3)CC2)c2ccc(F)cc2)cc1 | inactive
CC(C)=CCOc1c2occc2cc2ccc(=O)oc12 | inactive
NCC1(CC(=O)O)CCCCC1 | inactive
Cc1cccc(C)c1NC1=NCCCS1 | inactive
Cc1ncc(CNC(=O)N(CCCl)N=O)c(N)n1 | inactive
C=C(C)[C@H]1Cc2c(ccc3c2O[C@@H]2COc4cc(OC)c(OC)cc4[C@@H]2C3=O)O1 | inactive
CCC1(C2=NCCN2)Cc2ccccc2O1 (centres undefined) | inactive
N#CC(C#N)=Cc1ccc(O)c(O)c1 | inactive
Cc1cccc(C)c1NC(=O)CN1CCCC1=O | inactive
